# Measurements taken from the OligoGym collection.
# Target: CXCL1
# Assay: pooled miR-30 sensor sort-seq; sequence = guide strand
# Details: shRNA
# Note: reference of the scale not given here.
row,Sequence,sensor-assay potency score (higher = more potent)
1,TGAGGCAAGCTTTCCGCCCATT,-1.55
2,TTAACTATGGGGGATGCAGGAT,-1.04
3,TTCGATGATTTTCTTAACTATG,-1.26
4,ACACTTTGGATGTTCTTGGGGT,-0.0598
5,TAACTATGGGGGATGCAGGATT,-1.31
6,TTCCGCCCATTCTTGAGTGTGG,-0.98

# Target: CXCL3
# Assay: as above
# Details: shRNA
row,Sequence,sensor-assay potency score (higher = more potent)
1,TTGAGACAAGCTTTCTTCCCAT,0.654
2,TACATAAATAAGTAGAACCCTC,-0.724
3,TAAATAATCAGGACTGAGCTAT,-0.218
4,TTCGATGATTTTCTGAACCATG,-0.954
5,TTTCTTCCCATTCTTGAGTGTG,-0.403
6,ATGATTTTCTGAACCATGGGGG,-0.165
7,TGAGACAAGCTTTCTTCCCATT,-1.23
8,TTGTTCAGTATCTTTTCGATGA,-0.149
9,TAAATAAGTAGAACCCTCGTAA,-0.0177
10,TTTGATGAAACACACTCACATC,-1.05
11,TAGTCAAACACATTAAGTCCTT,-0.625
12,TGCAGTGTCTGCAAGCACTGGC,0.137

# Target: CXorf40A
# Assay: as above
# Details: shRNA
row,Sequence,sensor-assay potency score (higher = more potent)
1,TCCACCAGCAGCTCCCGCCAGG,-1.9
2,TTGGTCAGTACAGCTTGATTTT,-1.4
3,TCAGTACAGCTTGATTTTCTAG,-0.864
4,TCAGGTTGGTCAGTACAGCTTG,0.439
5,TTCAGGTTGGTCAGTACAGCTT,-0.578
6,TACAGCTTGATTTTCTAGTTCC,0.219

# Target: CXorf41
# Assay: as above
# Details: shRNA
row,Sequence,sensor-assay potency score (higher = more potent)
1,TATCATCATATTCTGCTCCTTC,0.467
2,TAACATCCCACATATCATCATA,-1.24
3,TTGAGCTCTTCTATTTGGGGTG,0.00833
4,TTCTTCAGGATTAAGTAGCTTA,0.137
5,TTTATTACCTGTATATTCCAGA,0.269
6,TTATCAACAGCTTCTTCTGAGG,-1.2
7,TTCAATTATGTAATTGACCATG,-1.17
8,TAACTGAAGAAACACTCTCAAA,-1.54
9,TATATCTTCAGTTCCCACCTGC,0.748
10,TAACTCTCTTTTCATAGTCATA,-1.66
11,TAGTTCACTGCAACAACCTGTT,-0.276
12,TTAGCCACTAGTTCACTGCAAC,-0.799

# Target: CXorf56
# Assay: as above
# Details: shRNA
row,Sequence,sensor-assay potency score (higher = more potent)
1,TTTCTGAGTATATATGTTCGTT,-0.396
2,TTGGTCATCATCACCTTCTTAG,-0.419
3,TTGCCCATGTCTTTGGTCCGTT,-0.538
4,TATGAGTCAGCAACTTCCCTAG,0.0765
